# Most compounds without a hit are left out; they make up all but 1.1% or so of the library.
# NTR1 ag: activates human neurotensin receptor 1 | P30989 | NTR1-U2OS beta-arrestin-GFP spot imaging, agonist mode | activation, % at 20 µM | actives 0.17% (n = 330,000);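 active means activation at or above 40% of the spot to cytoplasm intensity ratio, with at least 20 cells analyzed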;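 further: 0% = DMSO without peptide and 100% = 100 nM NTR1 peptide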
# Target sequence (P30989 whole entry, looked up): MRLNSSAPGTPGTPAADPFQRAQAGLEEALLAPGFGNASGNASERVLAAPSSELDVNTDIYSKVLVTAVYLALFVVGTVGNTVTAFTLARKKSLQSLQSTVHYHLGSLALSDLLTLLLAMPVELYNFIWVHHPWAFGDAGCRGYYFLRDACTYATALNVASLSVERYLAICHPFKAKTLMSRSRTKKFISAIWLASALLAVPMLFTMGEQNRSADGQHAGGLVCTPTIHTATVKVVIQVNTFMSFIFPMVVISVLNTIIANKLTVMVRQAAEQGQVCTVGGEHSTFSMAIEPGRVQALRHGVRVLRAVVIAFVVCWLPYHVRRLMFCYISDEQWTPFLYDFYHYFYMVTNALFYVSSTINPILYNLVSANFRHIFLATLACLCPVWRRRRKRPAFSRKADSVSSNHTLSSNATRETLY
# VLA-4 inh: inhibition in a human VLA-4 binding assay | P13612 | VLA-4 expressing cells, ligand binding flow cytometry | inhibition, % (about 7 µM as worked out from the volumes in the protocol) | actives 0.2% (n = 330,000) | AID 2557; in the data active means inhibition above about 50%
# DSG3 Ab inh: human desmoglein-3 autoantibody binding inhibition. P32926. DSG3-coupled beads, scFv-anti-DSG3-GFP binding, flow cytometry; hits give low values. binding (percent of control), % at 10 µM. actives 0.48% (n = 310,000);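 active means binding more than 3 SD below its plate's average and above zero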;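 further: hits lower antibody fragment binding to DSG3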
# AI-2 QS mod: modulators of Vibrio harveyi AI-2 quorum sensing system; actives 0.4% (n = 300,000); Vibrio harveyi JMH597 AI-2 luminescence/OD600 ratio, 9 h; hits give low values; strain lacks LuxN and CqsS sensors; 0 = neutral-control median; activity change, % at 7.5 µM; in the data active means activity change below about -75%, passing the limit was not always enough;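 further: luminescence divided by OD600 gain over 9 h not by final OD600 alone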
# * marks the source's active call; other numbers are inactive results; nt = no result given; ! = not confirmed by another sample.
SMILES,NTR1 ag,VLA-4 inh,DSG3 Ab inh,AI-2 QS mod
O=C(CCCCCCN1C(=O)c2ccccc2C1=O)NC1CCCCC1,-1.0,3.9,-5.7*,19.2
O=C(Nc1ccc(NC(=O)N2CCN(c3ccccc3O)CC2)cc1)N1CCN(c2ccccc2O)CC1,-1.2,-0.1,53.9*,26.8
CNC(=O)Cn1nc(C)c2ccccc2c1=O,-1.4,1.6,100.0,3.5
CCOC(=O)CSc1nnc(-c2ccccc2NC(=O)c2ccccc2)o1,0.5,15.4,69.0*,9.9
Cc1cc2nc3c(=O)[nH]c(=O)[nH]c3nc2c([N+](=O)[O-])c1N,nt,nt,34.8*,nt
Cc1cc(C(=O)N2CCN(S(C)(=O)=O)CC2)sc1-c1ccccc1,1.1,nt,85.9*,20.7
CCC(C)(C)c1ccc(OC(=O)c2cccnc2Cl)cc1,6.3,-5.3,98.3,-55.0
Cc1cccc(NC(=O)CNC(=O)c2ccc(S(=O)(=O)NCc3ccco3)cc2)c1C,nt,nt,95.0,nt
CC1CCN(c2ccc3nnc(CCC(=O)Nc4cccc(F)c4)n3n2)CC1,0.6,0.2,nt,31.1
COc1ccc(CC(=O)Nc2ccc(F)c(F)c2F)cc1S(=O)(=O)N1CCOCC1,-1.4,11.6,105.7,nt
Cc1cccc(NC(=O)Cn2cc(C(=O)C3CC3)c3ccccc32)c1C,1.9,7.2,-14.4*,0.7
O=C(CNc1ccc(Cl)cc1)c1ccc(Br)cc1,-0.6,6.3,104.7,17.5
CO[C@@]1(NC(=O)C2SC(=C(C(N)=O)C(=O)O)S2)C(=O)N2C(C(=O)O)=C(CSc3nnnn3C)CS[C@@H]21 (stereo partly specified),0.8,10.5,110.5,nt
CCn1c(C)nc2cc(C(=O)NNC(=O)CCC3CCCCC3)ccc21,1.6,1.6,62.6*,22.8
Cc1ccsc1C(=O)OCC(=O)NCc1ccc2c(c1)OCO2,1.2,10.7,51.9*,6.9
CN(C)S(=O)(=O)Nc1ccc(Oc2ccccc2)cc1,1.3,9.7,98.0,-92.9*
Cc1nc(SCc2nc3ccc([N+](=O)[O-])cc3[nH]2)c2oc3ccccc3c2n1,-1.8,-14.4,103.5,nt
Cn1nnc2sc3c(c2c1=O)CCCC3,0.2,3.7,79.4*,5.6
Cc1c(N)c(C(C)(C)C)cc(C(C)(C)C)c1[N+](=O)[O-],13.6,4.5,107.0,8.9
CCOc1ccc2oc(C(=O)NCc3ccccc3CN3CCCC3)c(C)c2c1,2.1,4.0,103.4,nt
CC(C)c1ccc(OCC(=O)NNC(=O)c2cnccn2)cc1,-0.3,-7.9,116.7,-82.9*
CCN1CCN(CC(O)COc2ccc3c(c2)CCC3)CC1 (stereo unspecified),2.8,0.0,100.2,6.1
Cc1ccc(NC(=O)CSc2ccc(C(N)=O)cc2[N+](=O)[O-])cc1,1.9,-6.5,96.5,9.1
Cc1csc(C(C)N(C)C(=O)c2ccc(OC3CCN(Cc4ccccn4)CC3)cc2)n1 (stereo unspecified),0.3,1.3,102.5,17.0
CN(Cc1ccccc1)S(=O)(=O)c1ccc(C(=O)Nc2nnc(C3CC3)o2)cc1,3.8,-7.8,58.3*,18.6
SMILES,NTR1 ag,VLA-4 inh,DSG3 Ab inh,AI-2 QS mod
O=C(O)Cc1ccc(O)c(F)c1,0.1,-3.5,67.8*,21.5
CC(=O)NS(=O)(=O)c1ccc(N)cc1,0.5,18.9,24.8*!,19.5
O=C(NCc1ccccc1Cl)c1cc([N+](=O)[O-])ccc1Cl,3.6,-1.6,72.1*,6.7
O=C(CN1C(=O)NC2(CCCCCCC2)C1=O)NC(=O)NCc1ccco1,-0.6,6.8,101.9,5.4
c1cc(CNCCN2CCNCC2)ccn1,nt,nt,58.0*,nt
CC(COc1ccccc1Cc1ccccc1)N1CCCCC1 (stereo unspecified),-1.7,26.6,nt,14.0
O=C(c1ccc2[nH]ccc2c1)N1CCCC(Nc2ccccc2)C1 (stereo unspecified),1.3,-2.9,99.9,16.9
Cc1cc(C(=O)Cn2cnc3ccc(Cl)cc3c2=O)c(C)n1C1CC1,nt,nt,98.2,nt
O=C(N/N=C/C(Cl)=C\c1ccccc1)c1ccco1,-0.1,-14.6,88.5*,4.8
Cc1nc2sccn2c(=O)c1S(=O)(=O)NCCc1ccc(Cl)cc1,1.1,2.6,-7.6*,20.9
Cc1ccc(NC(=O)Nc2ccc3c(c2)OCO3)nc1,-0.1,17.8,6.9*,13.7
CCC(C)c1ccc(O)c(NC(=O)c2cncc(Br)c2)c1 (stereo unspecified),0.2,13.8,122.0,-85.1*
COc1cccc(OCC(=O)O/N=C(\N)c2ccncc2)c1,-1.0,6.7,99.1,-76.1*
CCOC(=O)c1c(NC(=S)NC(C)=O)sc(C)c1C,1.4,-12.4,71.1*,10.7
CN1\C(=C/C=C/C=C/C=[N+](C)C)C(C)(C)c2ccccc21,nt,nt,66.2*,-9.2
O=C(CCNC(=O)c1ccccc1Cl)Nc1ccc2c(c1)OCCO2,nt,nt,106.6,nt
Cn1ncc(Cl)c1C(=O)N/N=C/c1cc2c(cc1[N+](=O)[O-])OCO2,-1.3,10.7,70.6*,29.7
